Assay outcomes: PubChem BioAssay, several laboratories
Sampled rows, rich in hits. Any-hit rate of the full collection: about 1.8%.
PABP FP inh – blocks human PABP binding to poly(A) RNA; 290,000 tested, 1% active; fluorescence polarization; P11940; calls only at 35 µM;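 also: calls also rest on retests at 20 µM and on dose response follow-up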
MEX-5 binding – C. elegans MEX-5 TCR-2 RNA binding activity; MEX-5/FITC-TCR2 RNA binding, fluorescence polarization; stronger effect = lower value; activity score (negative = inhibition of binding), % at 10 µM; 300,000 tested, 0.38% active;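 active = inhibition past about -25% in most replicates, and total fluorescence under double the plate's negative control median, limit read from the data; inconclusive = replicates evenly split on the limit, or fluorescence at least double controls; inactive = too little inhibition in most replicates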;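 also: 0% = DMSO and -100% = 5 µM competing unlabeled TCR2 RNA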
Target sequence (Q9XUB2 whole entry, looked up): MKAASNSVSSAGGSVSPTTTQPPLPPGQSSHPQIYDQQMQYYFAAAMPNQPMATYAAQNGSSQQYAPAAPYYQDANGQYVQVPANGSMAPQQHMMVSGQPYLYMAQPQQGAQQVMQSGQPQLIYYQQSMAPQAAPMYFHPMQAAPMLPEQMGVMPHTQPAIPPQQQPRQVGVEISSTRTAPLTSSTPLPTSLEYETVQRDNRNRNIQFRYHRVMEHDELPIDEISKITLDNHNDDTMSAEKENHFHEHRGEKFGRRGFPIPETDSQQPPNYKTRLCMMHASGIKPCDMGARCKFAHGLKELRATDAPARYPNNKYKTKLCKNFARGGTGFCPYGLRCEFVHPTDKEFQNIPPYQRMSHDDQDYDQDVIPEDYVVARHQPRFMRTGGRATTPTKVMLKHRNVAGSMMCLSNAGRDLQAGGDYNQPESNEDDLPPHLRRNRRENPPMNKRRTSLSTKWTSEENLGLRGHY
PABP1 MLLE inh – blocks PAM2 peptide binding to the PABP1 MLLE domain. P11940. GST-MLLE / FITC-PAM2 fluorescence polarization. inhibition, % at 20 µM. 360,000 tested, 0.36% active; in the data active = inhibition above about 35%, passing the limit was not always enough;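 also: plate controls were DMSO wells with GST-MLLE for no effect and wells lacking GST-MLLE protein for full effect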
eIF4H FP inh – inhibitors of RNA binding by human eIF4H | eIF4H fluorescence polarization binding assay | inhibition, % at 35 µM | 290,000 tested, 0.94% active;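 also: calls also rest on retests at 20 µM and on dose response follow-up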
EBV gp42 inh – EBV gp42 inhibition; Fluorescence polarization binding assay, mP read-out; inhibition, % (tested at 21.74 µM); Q1HVG2; 220,000 tested, 0.42% active; in the data active = inhibition above about 50%
Numbers without * were called inactive; i = inactive; ? = inconclusive; . = no result shown; + = active, no number. Unless noted, no rule for the calls is given here.

SMILES	PABP FP inh	MEX-5 binding	PABP1 MLLE inh	eIF4H FP inh	EBV gp42 inh
O=C(c1ccc2nc(-c3ccco3)c(-c3ccco3)nc2c1)N1CCN(c2ncccn2)CC1	+	-5	24	85*	45
COc1cc(C2C(C#N)=C(SC)NC3=C2C(=O)CCC3)ccc1O (stereo not drawn)	i	2	18	-1	-9
C[C@H]1CN(CCc2ccccc2)C(=O)[C@@H]1CC(=O)Nc1ccc(Br)cc1	.	.	3	.	.
O=C1CCNc2ccc(-c3ccccc3)cc21	i	-67*	158	6	+
N#CCSc1ncnc2sc3c(c12)CCC3	i	-1	-21	7	-13
O=[N+]([O-])c1cc2cccnc2c2ncccc12	i	-10	-8	-8	-8
Cc1ccccc1Nc1nc(N)[nH]c(=O)c1N=O	.	.	45*	.	.
Cc1ccc(F)c(S(=O)(=O)NC(=O)C2(C)CCN2C(=O)Cc2ccccc2)c1 (stereo not drawn)	.	.	9	.	.
Cc1cccc(S(=O)(=O)C(C#N)c2nc3ccccc3nc2N2CCOCC2)c1 (stereo not drawn)	?	-72*	4	?	-6
O=C(CNC(=O)C1CCCCC1)NC1=NCCS1	i	2	40*	-7	-23
Cc1ccc(C(=O)O)cc1N1C(=O)c2cccc3c([N+](=O)[O-])ccc(c23)C1=O	+	-24	21	101*	.
NC(=O)CN1CCN(CCN2C(=O)c3cccc4cccc(c34)C2=O)CC1	i	1	6	1	.
Cc1cccn2c(=O)c3cc(S(=O)(=O)c4ccccc4)c(=N)n(Cc4cccnc4)c3nc12	i	-31*	-21	-1	.
CSc1ccc(Cn2c(C)c(C(=O)NCc3ccc4c(c3)OCO4)sc2=O)cc1	.	.	1	.	.
CCOC(=O)COc1nc(-c2ccco2)cc(-c2ccco2)c1C#N	+	1	-30	89*	-17
CCc1ccc(-n2c(=S)sc3c(=O)[nH]c(SCC(=O)NC4CCCCC4)nc32)cc1	.	.	17	.	.
O=C(c1oc2ccccc2c1CSCc1ccccc1)N1CCN(c2ncccn2)CC1	i	-1	69*	16	10
Nc1nnc(CC(=O)N/N=C/c2ccc(-c3ccc(F)cc3)o2)s1	i	1	-16	-1	2
CC(OC(=O)CSc1ccc([N+](=O)[O-])cc1)C(=O)NC1CC1 (stereo not drawn)	.	.	42*	.	.
Cc1cc(C)c(S(=O)(=O)N2CCN(CCN3C(=O)c4cccc5cccc(c45)C3=O)CC2)cc1[N+](=O)[O-]	i	.	.	9	-14
Cn1cc(Cc2ccc(C(=O)N3CCOCC3)cn2)c2ccccc21	.	.	10	.	.
Cc1ccc2cc(C=C(C#N)C#N)c(N3CCCCC3)nc2c1	i	-2	-6	23	117*
COc1cc(C2Nc3cccc4cccc(c34)N2)ccc1O	+	-11	-10	79*	.
CN1CCN(C(=S)NC(=O)c2ccc(S(=O)(=O)N3CCOCC3)cc2)CC1	i	-1	40*	-6	-16
COc1ccc(C(=O)NC2(C(F)(F)F)C(=O)N(Cc3ccco3)C3=C2C(=O)CC(C)(C)C3)cc1OC (stereo not drawn)	i	?	-11	5	77*
SMILES	PABP FP inh	MEX-5 binding	PABP1 MLLE inh	eIF4H FP inh	EBV gp42 inh
CCOC(=O)N1CCN(C2=Nc3cccc4cccc2c34)CC1	i	?	11	59	44
Cc1ccc2nc(NCc3ccco3)c(C=NCc3ccco3)c(=O)n2c1	+	-4	0	68*	-11
CCN(CC)c1ccc2cc(-c3nc(-c4ccc(OC)cc4)cs3)c(=O)oc2c1	i	.	.	?	92*
Nc1ccc(-c2nc3ccc([N+](=O)[O-])cc3[nH]2)cc1	i	1	5	4	-4
S=C(NCc1ccncc1)Nc1ccc(Br)cc1Cl	i	2	25	0	.
Cc1nn(-c2ccccc2)c(Oc2ccccc2)c1C=O	+	-1	-14	+	-1
COP(=O)(OC)C(Nc1ccc(Cl)cc1)c1ccccc1 (stereo not drawn)	i	0	-10	2	.
Cc1cc(/C=N/O)c(C)n1-c1ccccc1	i	1	-17	14	10
O=S(=O)(Nc1ccccc1)c1cccc2nsnc12	i	-3	10	71*	.
